Measurements from PubChem BioAssay AID777 (Sanford-Burnham Center for Chemical Genomics, 2007).
About 19,000 (20%) of roughly 96,000 compounds were called active.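 The calls were made as follows: active = blocking of liver enzyme CYP2C9 beyond about 50% at 5 µM (limit read from the data); inactive = the rest.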 These entries were drawn from the full list.

Target: Cytochrome P450 2C9 (Homo sapiens) (UniProt P11712)
Experiment: blockers of cytochrome P450 2C9 activity – biochemical, luminescence, ADME assay, primary screen (AID 777)
Details: CYP2C9 Supersomes, luciferin-H conversion, at 5 µM, stronger effect = higher value

Cytochrome P450 2C9 (Homo sapiens), sequence (P11712 whole entry, looked up): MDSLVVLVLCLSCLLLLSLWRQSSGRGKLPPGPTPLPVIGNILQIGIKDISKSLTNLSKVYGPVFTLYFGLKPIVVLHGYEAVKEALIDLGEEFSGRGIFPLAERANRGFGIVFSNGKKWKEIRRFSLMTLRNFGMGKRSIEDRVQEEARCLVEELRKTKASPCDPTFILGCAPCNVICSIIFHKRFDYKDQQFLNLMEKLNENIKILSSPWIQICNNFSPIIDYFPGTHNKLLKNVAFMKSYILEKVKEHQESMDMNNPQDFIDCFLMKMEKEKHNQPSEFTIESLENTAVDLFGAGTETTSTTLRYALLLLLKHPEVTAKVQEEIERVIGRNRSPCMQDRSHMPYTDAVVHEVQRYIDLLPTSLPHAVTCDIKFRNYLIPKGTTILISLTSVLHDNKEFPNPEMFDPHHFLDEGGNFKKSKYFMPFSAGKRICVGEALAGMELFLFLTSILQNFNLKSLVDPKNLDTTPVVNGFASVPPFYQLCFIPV

Question: Which inhibition does the source give for Cn1c(=NC(=O)C2CC2)sc2cc(F)cc(F)c21 here?
Answer: -15.8% (inactive)

Question: CN(C)/C(CN1CCCCC1)=C1\N=C(c2ccccc2)OC1=O was tested. Which inhibition did it give?
Answer: 20.2% (inactive)

Question: CCN1CCN(C(=O)c2cc3cc4ccc(OC)cc4nc3s2)CC1 was tested. Which inhibition did it give?
Answer: -5.1% (inactive)

Question: CNC(=S)NNC(=O)c1sccc1OCc1ccccc1 was tested. Which inhibition did it give?
Answer: 12.2% (inactive)

Question: How did the inhibition turn out when CC(=O)Nc1ccc(NS(=O)(=O)c2cc(C)sc2C)cc1 was run?
Answer: 56.5% (active)

Question: With COc1ccc(NC(=O)CSc2nc(N)c(-c3ccccc3)c(=O)[nH]2)cc1 as the molecule, how does the inhibition read?
Answer: 3.1% (inactive)

Question: How did the inhibition turn out when CC/C(=N/Nc1ccccc1)c1cnnc(SC)n1 was run?
Answer: 59% (active)

Question: For Clc1ccccc1CSc1nnc(-c2ccco2)c(-c2ccco2)n1, which inhibition is on record?
Answer: 38.8% (inactive)

Question: CON(C)S(=O)(=O)c1ccc2c(c1)NC(=O)C1CCCN21 (centres undefined) was tested. Which inhibition did it give?
Answer: 44% (inactive)

Question: How did the inhibition turn out when CCCOn1c(-n2nc(C)cc2C)nc2ccccc2c1=O was run?
Answer: 11.3% (inactive)

Question: For CCc1ccc2oc(=O)cc(CN3CCCCC3C)c2c1 (centres undefined), which inhibition is on record?
Answer: 54.9% (active)

Question: How did the inhibition turn out when CCCCCCn1c(CN2CCCC(C)C2)nc2c1c(=O)n(C)c(=O)n2C (centres undefined) was run?
Answer: 9.5% (inactive)

Question: For Nc1c(C(=O)NCc2ccccc2)nnn1Cc1cccc(Cl)c1, which inhibition is on record?
Answer: 19.3% (inactive)

Question: With CCc1ccc(CNC(=O)CCc2nc(-c3cccs3)no2)cc1 as the molecule, how does the inhibition read?
Answer: 70.4% (active)

Question: CC(=O)Nc1cccc(NC(=O)c2c(-c3ccccc3)noc2C)c1 was tested. Which inhibition did it give?
Answer: 74.3% (active)

Question: With Cc1nc(C)c(C(=O)Nc2cccc(C)c2C)o1 as the molecule, how does the inhibition read?
Answer: 1.2% (inactive)

Question: For COc1ccc(C(=O)Nc2c(N)nc(SCC(=O)N3CCC(C)CC3)[nH]c2=O)cc1OC, which inhibition is on record?
Answer: -5.6% (inactive)

Question: How did the inhibition turn out when Cn1c(=O)c2c(nc(SCCNS(=O)(=O)c3ccccc3)n2C)n(C)c1=O was run?
Answer: 42.7% (inactive)

Question: With Cc1nn(CCOc2ccccc2)c(=O)n1-c1ccccc1F as the molecule, how does the inhibition read?
Answer: -10% (inactive)

Question: Which inhibition does the source give for Cc1nc2c(-c3ccc(F)cc3)c(C)nn2c(C)c1CCC(=O)NCc1ccco1 here?
Answer: 24.9% (inactive)

Question: For CCOC(=O)N1CCC(Nc2c(NCCCN3CCN(CC)CC3)c(=O)c2=O)CC1, which inhibition is on record?
Answer: -19.9% (inactive)

Question: Which inhibition does the source give for Cc1ccc(S(=O)(=O)N(CC(=O)N/N=C/c2ccc(F)cc2)c2cccc3cccnc23)cc1 here?
Answer: 9.7% (inactive)

Question: For CC(=O)Nc1ccc(S(=O)(=O)N2CCN(CCCOc3cc(C)ccc3C)CC2)cc1, which inhibition is on record?
Answer: 83.6% (active)

Question: With CCOC(=O)C1=C(CC)Nc2ccccc2N=C1NC(=O)c1cccc(S(=O)(=O)N2CCCC2)c1 as the molecule, how does the inhibition read?
Answer: 90.2% (active)

Question: With O=C1CCCC(O)=C1C=NCCc1ccccc1 as the molecule, how does the inhibition read?
Answer: 6.6% (inactive)

Question: With O=C(Nc1cc(=O)[nH]c2ncnn12)c1ccccc1Cl as the molecule, how does the inhibition read?
Answer: 5.6% (inactive)

Question: For O=C(C(NS(=O)(=O)c1cccc2nsnc12)c1ccccc1)N1CCN(c2ccccc2)CC1 (centres undefined), which inhibition is on record?
Answer: 97.4% (active)

Question: CCC(C)OC(=O)C(C)Oc1ccc(-c2ccccc2)cc1 (centres undefined) was tested. Which inhibition did it give?
Answer: 79.9% (active)

Question: For CCn1nc(NC(=O)c2ccco2)c2cc3ccc(C)cc3nc21, which inhibition is on record?
Answer: 19.8% (inactive)

Question: Which inhibition does the source give for COc1ccc(-n2nnnc2SCC(=O)c2ccc(OC)c(OC)c2)cc1 here?
Answer: 45.6% (inactive)

Question: With O=C(OC1CCOC1=O)c1ccc(-c2nc3ccccc3s2)s1 (centres undefined) as the molecule, how does the inhibition read?
Answer: 4.9% (inactive)

Question: CC(Sc1nncn1C)C(=O)Nc1ccccc1-c1ccccc1 (centres undefined) was tested. Which inhibition did it give?
Answer: 15.8% (inactive)

Question: How did the inhibition turn out when CCOC(=O)c1sc(=S)n2c1[nH]c(=O)c1ccc(C(=O)OC)cc12 was run?
Answer: 42.1% (inactive)

Question: CCOC(=O)c1ccc(COC(=O)CCc2nc(-c3ccccc3)c(-c3ccccc3)o2)cc1 was tested. Which inhibition did it give?
Answer: 85.6% (active)

Question: COc1cc(NS(=O)(=O)c2ccc(N=Cc3c(C)[nH]n(-c4ccccc4)c3=O)cc2)nc(OC)n1 was tested. Which inhibition did it give?
Answer: -9.3% (inactive)

Question: With Fc1ccccc1OCCSc1nc2ccccc2o1 as the molecule, how does the inhibition read?
Answer: 21.5% (inactive)

Question: For CCC(CC)C(=O)N1CC(=O)Nc2ccc(Br)cc2C1c1ccccc1 (centres undefined), which inhibition is on record?
Answer: 49.6% (inactive)

Question: Cc1nn(C)c(Oc2ccccc2)c1CCNS(=O)(=O)c1ccc(F)cc1 was tested. Which inhibition did it give?
Answer: 49.8% (inactive)

Question: O=C(NCC(F)(F)F)Nc1nnc(C(F)(F)F)s1 was tested. Which inhibition did it give?
Answer: -13.1% (inactive)

Question: Which inhibition does the source give for CCCC(C(=O)N1CCOCC1)N1C(=O)C2C3C=CC(C3)C2C1=O (centres undefined) here?
Answer: -2.2% (inactive)

Question: For CC(C)(C)NC(=O)CN(Cc1cccs1)C(=O)CNS(=O)(=O)c1ccccc1, which inhibition is on record?
Answer: 26.8% (inactive)

Question: CCOc1cc(-c2noc(CCC(=O)N3CCOCC3)n2)ccc1OC was tested. Which inhibition did it give?
Answer: -11.7% (inactive)

Question: Which inhibition does the source give for Cc1nn(-c2ncc(C(F)(F)F)cc2Cl)c(=O)n1-c1ccccc1 here?
Answer: -45.3% (inactive)

Question: For Cn1ccs/c1=N\S(=O)(=O)c1ccc(C(C)(C)C)cc1, which inhibition is on record?
Answer: 67.2% (active)

Question: Cc1ccc(C)c(NC(=O)C2CC(=O)N(C(C)C)C2)c1 (centres undefined) was tested. Which inhibition did it give?
Answer: -14.4% (inactive)

Question: Cc1ccc(C(=O)Nc2ccccc2C(=O)NC2CCCCC2)cc1S(=O)(=O)N1CCOCC1 was tested. Which inhibition did it give?
Answer: 23.7% (inactive)

Question: With N#CCSc1nc2c(c(=O)n1Cc1ccccc1)C1(CCCC1)Cc1ccccc1-2 as the molecule, how does the inhibition read?
Answer: 36.9% (inactive)

Question: Which inhibition does the source give for COc1cccc(C(=O)Nc2c3c(nn2-c2cccc(C)c2C)CS(=O)(=O)C3)c1OC here?
Answer: -6.7% (inactive)

Question: How did the inhibition turn out when CCC(C(=O)N1CCOCC1)n1c(C(=O)OC)cc2occc21 (centres undefined) was run?
Answer: 12.8% (inactive)
